EPAC2 ag = qHTS for Agonist of cAMP-regulated guanine nucleotide exchange factor 4 (EPAC2): primary screen. Rap guanine nucleotide exchange factor 4 (Homo sapiens), Q8WZA2. EPAC2 activation, biochemical qHTS; response scale: 100% = 6.5 mM cAMP response. Potency, µM (series often up to 154 µM), for inactives: top-dose activation, actives largely listed as activators. 360,000 compounds, 0.079% hits. AID 720711, 2013; also: nearly all actives have a fitted effect of over 50% in size
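Exchange assay: 100 nM EPAC2 with 250 nM Rap1B-BODIPY-GDP and 50 uM GDP. Fluorescence (ex 480/em 540 nm) read every 5 min for 30 min at room temperature. Data normalized to 6.5 mM cAMP as agonist control.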
EPAC1 agonist = qHTS for Agonist of cAMP-regulated guanine nucleotide exchange factor 3 (EPAC1): primary screen | Rap guanine nucleotide exchange factor 3 (Homo sapiens), O95398 | EPAC1 agonist qHTS, biochemical assay; response scale: 100% = response to 6.5 mM cAMP | Potency, µM (top dose mostly 154 µM), for inactives: at the top dose activation, usual class: activators | 360,000 compounds, 0.073% hits; also: nearly all actives have a fitted effect of over 60% in size
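Fluorescent GDP-exchange assay: 100 nM EPAC1 with 250 nM Rap1B preloaded with BODIPY-GDP and 50 uM GDP; compounds tested as concentration series, 5 min at room temperature, then read every 5 min for 30 min (ex 480/em 540 nm); normalized to 6.5 mM cAMP.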
EPAC2 antagonist = qHTS for Antagonist of cAMP-regulated guanine nucleotide exchange factor 2 (EPAC2): primary screen; AID 720708, 2013; EPAC2 GEF exchange of Rap1B-BODIPY-GDP, fluorescence; 360,000 compounds, 0.18% hits; Potency, µM (titrated, usually from 114 µM), for inactives: top-dose activity, negative = inhibition, actives largely listed as inhibitors; also: % is scaled to controls: 0 for no effect and ±100 for the full control effect; nearly all actives have a fitted effect of over 45% in size
EPAC1 antag = qHTS for Antagonist of cAMP-regulated guanine nucleotide exchange factor 3 (EPAC1): primary screen. Rap guanine nucleotide exchange factor 3 (Homo sapiens), O95398. EPAC1 GEF assay, Rap1b-BODIPY-GDP exchange fluorescence. Potency, µM (titrated, usually from 115 µM), inactives show top-dose activity change, negative = inhibition, hits mostly inhibitors. 360,000 compounds, 0.14% hits. AID 720709, 2013;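 also: plate controls were vehicle for no effect and positive control for full effect; nearly all actives have a fitted effect of over 50% in size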
* = called active by the depositor; ? = inconclusive; [ ] = dose if it differs, or a comment. Only some compounds are listed: those with a hit (about 0.39% of all), similar ones and a draw of the others. Calls follow the shape of the dose curve; as a rule, active = well fitted curve in the direction sought with a large enough effect; inconclusive = small, poorly fitted or top-dose-only effect, or another doubt; inactive = no such curve, though single readings can be large; an effect the other way counts as inactive or inconclusive. Potency is read from the fitted curve at half-maximal effect.

SMILES	EPAC2 ag	EPAC1 agonist	EPAC2 antagonist	EPAC1 antag
COc1ccc2c3c(cccc13)C(=O)CC2	112µM*	100µM*	125.0%	222.2%
COc1cc(/C=C2/SC(=S)N(C)C2=O)ccc1OC(=O)c1ccco1	11.8%	4.3%	-3.7%	13.4%
CC1=C(C(=O)OCc2ccc3c(c2)OCO3)C(c2ccccc2OCc2ccccc2)NC(=O)N1 (centres undefined)	-8.2%	8.5%	-1.0%	-4.4%
CC(=O)CCc1oc2ccccc2c1-c1ccccc1	23.2%	15.7%	25.1µM*	-4.9%
C#Cc1ccc(NC(=O)C2(C)CCN2C(=O)CC(c2ccccc2)c2ccccc2)cc1 (centres undefined)	11.6%	9.4%	-11.9%	-8.0%
CC1CCC2=NN(C(=O)c3ccco3)C(O)(C(F)(F)F)C2C1 (centres undefined)	-3.5%	-4.1%	50.1µM*	-10.4%
COc1ccccc1C(C)Nc1nc(-c2cccnc2)nc2ccccc12 (centres undefined)	8.2%	11.3%	-16.2%	3.3%
CCn1c(/C=C/N(C(C)=O)c2ccccc2)[n+](CC)c2ccc(Cl)cc21	1.8%	1.3%	12.0%	0.3%
COc1ccc2c(c1OC)C(=O)OC2	2.3%	7.2%	0.0%	-10.8%
COC(=O)/N=C(/Cc1ccc(OC)cc1)c1ccc(OC)cc1	13.8%	9.4%	56.2µM*	-7.6%
CC1(C)CC(=O)C2=C(C1)c1c(ccc3ccccc13)NC2c1cc([N+](=O)[O-])cc([N+](=O)[O-])c1O (centres undefined)	-16.3%	-10.8%	79.4µM*	31.6µM*
COc1cccc2cc(C(C)N(CCCN3CCOCC3)C(=S)Nc3cccc(C)c3)oc12 (centres undefined)	20.7%	8.8%	-8.0%	56.2µM*
CCC(=O)Nc1ccc2c(c1)OC[C@@H](C)N(Cc1cccc(F)c1)C[C@@H](C)[C@@H](OC)CN(C)C2=O	1.1%	1.4%	4.5%	0.3%
O=C(NC(Sc1ccc(Cl)cc1)C(=O)O)c1ccccc1 (centres undefined)	3.6%	-0.8%	-6.7%	1.1%
CCN(CC)c1ccc2c(-c3ccc(S(=O)(=O)O)cc3S(=O)(=O)[O-])c3ccc(=[N+](CC)CC)cc-3oc2c1	?	63.1µM*	?	32.3%
COc1ccc(C(CC(=O)N2CCOCC2)c2c(OC)cc(OC)c3c(-c4ccccc4)cc(=O)oc23)cc1 (centres undefined)	6.2%	-9.0%	50.1µM*	4.8%
CCN(CC)c1ccc2nc3c4ccccc4c(=O)cc-3oc2c1	9.8%	11.2%	0.0%	-2.2%
C=CCOc1c(Br)cc(/C=N/O)cc1OCC	-10.0%	-3.1%	?	-10.2%
COc1ccc(C(NC(=O)c2cc(OC)ccc2OC)c2ccccc2)cc1 (centres undefined)	10.7%	11.8%	44.7µM*	-23.7%
CCOC(=O)/C(=C/c1ccc(N2CCC(c3ccccc3)=N2)cc1)C(C)=O	100µM*	?	202.5%	-6.7%
O=C1NC(=S)S/C1=C\c1ccc(SCc2ccco2)o1	9.4%	10.1%	44.7µM*	?
CC(C)CCNc1c(-c2cccs2)nc2ccccn12	-0.5%	3.4%	44.7µM*	-13.9%
CCc1noc(C)c1C(=O)N1CCCSC1=Nc1ccccc1Cl	15.9%	5.3%	50.1µM*	-12.8%
Cc1ccc2oc(=O)c(/C=C(\O)c3cccs3)nc2c1	63.1µM*	15.8%	98.4%	-10.6%
COc1ccc(C(=O)N/N=C(\C)c2ccc3c(c2)C2C=CCC2C(c2ccccc2)N3)cc1 (centres undefined)	1.3%	-1.0%	-3.6%	?
SMILES	EPAC2 ag	EPAC1 agonist	EPAC2 antagonist	EPAC1 antag
CC(=O)c1c(C)[nH]c(C(=O)Nc2ccc(Cl)cc2)c1C	-5.7%	-1.9%	-19.3%	-7.3%
CC(C)CCN1C(=O)c2cccc3c(N)ccc(c23)C1=O	?	70.8µM*	38.0%	24.6%
O=C1c2cccc3cccc(c23)C(=O)N1c1ccc(O)cc1	7.1%	9.7%	-8.1%	-15.9%
COc1ccccc1OCCOc1ccc(/C=C2\C(=N)N3N=C(S(C)(=O)=O)SC3=NC2=O)cc1	-4.6%	3.8%	-20.7%	?
COc1cc(/C=C2\SC(=S)N(CC(=O)O)C2=O)ccc1OS(=O)(=O)c1ccc(C)cc1	-11.6%	-11.5%	?	89.1µM*
Cc1ccsc1C=Nc1ccc(O)cc1	10.0%	11.7%	50.1µM*	35.5µM*
O=C(Nc1cccnc1)C1Cc2c(-c3ccc4c(c3)OCO4)ccnc2O1 (centres undefined)	-12.8%	-18.5%	-1.9%	?
COc1cccc(-c2ccc3c(c2)O[C@H](CN(C)C(=O)c2ccccc2F)[C@H](C)CN([C@H](C)CO)S3(=O)=O)c1	4.6%	2.9%	?	-28.0%
Oc1ccc(/C(Cc2ccc3ccccc3n2)=N\Nc2ccccc2)c(O)c1	22.7%	16.7%	-14.8%	-26.7%
COc1ccc2ccccc2c1C(O)c1nccn1C (centres undefined)	100µM*	63.1µM*	72.0%	58.6%
CC(=O)Nc1cccc(-c2ccnc3c2CC(C(=O)NCCC(F)(F)F)O3)c1 (centres undefined)	0.0%	0.1%	7.3%	-19.6%
COC(=O)c1cc(C(=O)c2ccc(Cl)cc2)n2c(=O)/c(=C\N(C)C)sc12	100µM*	11.9%	93.4%	-4.7%
NC(=S)N/N=C/c1ccccc1O	5.9%	3.4%	4.7%	8.2%
COc1ccc(C(C)(NC(C)=O)c2nc(-c3ccccc3OC)cs2)cc1 (centres undefined)	11.4%	-5.5%	-18.6%	-5.9%
CCCCCC(=O)Cc1cc(O)cc2c1C(=O)Oc1cc(O)c(C(=O)O)c(CCCCC)c1O2	-9.0%	-10.3%	15.8µM*	39.8µM*
CCN(CCn1cccn1)Cc1c(C(=O)N2CCCCCCC2)nc2ccc(Cl)cn12	3.5%	11.6%	-7.0%	22.4µM*
CCCCn1nc(C(=O)NC2CCCCC2)c2ccccc2c1=O	3.3%	-5.3%	18.2%	-24.7%
COc1ccc(/C=C2/SC(=S)N(NS(=O)(=O)c3ccc(C)cc3)C2=O)cc1	-0.3%	8.9%	?	?
CN(CC(=O)Nc1ccccc1C(F)(F)F)C(=O)c1cc(-c2cccs2)nn1-c1ccccc1	2.5%	112µM*	-2.3%	-8.6%
CC1C(=O)N(Cc2cn(Cc3ccco3)nn2)CCS(=O)(=O)N1Cc1ccc(-c2cccc(N(C)C)c2)cc1 (centres undefined)	13.9%	4.5%	-1.4%	-1.4%
O=C1C(Nc2ccc(O)cc2)=C/C(=N/S(=O)(=O)c2cccs2)c2ccccc21	19.5%	10.4%	2.8%	-11.9%

Compound activity (PubChem)
